Values quoted from earlier work as cited in PubChem BioAssay AID977608.
The whole screen tested about 4,300 compounds, of which about 4,300 (100%) were called active. No cut-off is given here; in the data, nearly all actives have IC50 up to about 1400 µM. The set was probably picked from earlier hits. This is one part of the list.

Test: literature IC50 values for PDB complexes, PDB-derived complexes (AID 977608)
Settings: PDB protein-ligand complexes

Cn1c(=O)c(C(=O)NCC(=O)O)c(O)c2ccccc21
IC50 (protein: EGL NINE HOMOLOG 1, PDB entry 4bqw): 0.033 µM (active)

CO[C@H]1CN(c2nc(-c3ncnn3C)c(C(=O)O)s2)CC[C@H]1NC(=O)c1[nH]c(C)c(Cl)c1Br
IC50 (protein: DNA GYRASE SUBUNIT B, PDB entry 4bae): 0.003 µM (active)

Nc1ccc(CC(=O)OCCc2ccccc2)c(C=O)c1
IC50 (protein: RHOMBOID PROTEASE GLPG, PDB entry 3zeb): 0.74 µM (active)

Cc1ccc(S(=O)(=O)Nc2cc(Oc3ccccc3)ccc2C(=O)O)cc1
IC50 (protein: Genome polyprotein, PDB entry 4j0a): 0.16 µM (active)

Cc1ccc(S(=O)(=O)Nc2ccc(Oc3ccccc3)cc2C(=O)O)cc1
IC50 (protein: Genome polyprotein, PDB entry 4j08): 0.22 µM (active)

N=C[C@@H]1CCCN1C(=O)CNC12C[C@@H]3C[C@@H](CC(O)(C3)C1)C2
IC50 (protein: Dipeptidyl peptidase 4, PDB entry 3w2t): 0.0292 µM (active)

O=C(O)c1sc(-c2ccccc2)cc1N1C(=O)CC[C@@H]1C1CCCCC1
IC50 (protein: NS5B, PDB entry 4tn2): 0.12 µM (active)

Cc1[nH]ncc1-c1ccccc1Cl
IC50 (protein: Adenylate cyclase type 10 hsolAC, PDB entry 4oyo): 300 µM (active)

Cc1[nH]ncc1-c1ccc(F)cc1
IC50 (protein: Adenylate cyclase type 10 hsolAC, PDB entry 4oz2): 1000 µM (active)

O=c1c2ccccc2oc2c(Cc3ccc(O)cc3)[nH]c(-c3cccs3)c12
IC50 (protein: cGMP-specific 3',5'-cyclic Phosphodiesterase-5 (PDE5), PDB entry 4md6): 0.017 µM (active)

CCC(=N)C[C@@H](c1ccccc1)[C@]12Nc3cc(C)c(C)cc3N(C[C@H](O)[C@H](O)[C@H](O)CO[P+](O)(O)O[P+](O)(O)OC[C@H]3O[C@@H](n4cnc5c(N)ncnc54)[C@H](O)[C@@H]3O)[C@@H]1NC(=O)NC2=O
IC50 (protein: LYSINE-SPECIFIC HISTONE DEMETHYLASE 1A, PDB entry 4uv9): 0.975 µM (active)

CC(=N)C[C@@H](c1ccccc1)[C@]12Nc3cc(C)c(C)cc3N(C[C@H](O)[C@H](O)[C@H](O)CO[P+](O)(O)O[P+](O)(O)OC[C@H]3O[C@@H](n4cnc5c(N)ncnc54)[C@H](O)[C@@H]3O)[C@@H]1NC(=O)NC2=O
IC50 (protein: LYSINE-SPECIFIC HISTONE DEMETHYLASE 1A, PDB entry 4uva): 1.78 µM (active)

Cc1cc2c(cc1C)N1[C@@](C)(N)CC(c3ccccc3)[C@]13C(=O)NC(=O)N[C@H]3N2C[C@H](O)[C@H](O)[C@H](O)CO[P+](O)(O)O[P+](O)(O)OC[C@H]1O[C@@H](n2cnc3c(N)ncnc32)[C@H](O)[C@@H]1O (stereo partly specified)
IC50 (protein: LYSINE-SPECIFIC HISTONE DEMETHYLASE 1A, PDB entry 4uvb): 3.26 µM (active)

Cc1cc2c(cc1C)N([C@@](N)(CCc1ccccc1)c1ccccc1)C1C(=O)NC(=O)N=C1N2C[C@H](O)[C@H](O)[C@H](O)CO[P+](O)(O)O[P+](O)(O)OC[C@H]1O[C@@H](n2cnc3c(N)ncnc32)[C@H](O)[C@@H]1O (stereo partly specified)
IC50 (protein: LYSINE-SPECIFIC HISTONE DEMETHYLASE 1A, PDB entry 4uvc): 0.131 µM (active)

Cc1cc2c(cc1C)N(C[C@H](O)[C@H](O)[C@H](O)CO[P+](O)(O)O[P+](O)(O)OC[C@H]1O[C@@H](n3cnc4c(N)ncnc43)[C@H](O)[C@@H]1O)[C@@H]1NC(=O)NC(=O)[C@@]1([C@@H](CC(=N)Cc1ccccc1)c1ccccc1)N2
IC50 (protein: LYSINE-SPECIFIC HISTONE DEMETHYLASE 1A, PDB entry 4uv8): 0.335 µM (active)

O=C(O)c1nc(-c2ccc3cccc(N=Nc4nc5ccccc5s4)c3c2)sc1CCCCc1ccccc1
IC50 (protein: BCL-2-LIKE PROTEIN 1, PDB entry 3zlo): 0.0015 µM (active)
